Values without a mark were called inactive. Records with an inconclusive call do not appear. Where a call stands in place of a potency, no number is given. Active and inactive are the calls of the source. Unless noted, calls follow the shape of the dose curve; as a rule, active = well fitted curve in the direction sought with a large enough effect; inconclusive = small, poorly fitted or top-dose-only effect, or another doubt; inactive = no such curve, though single readings can be large; an effect the other way counts as inactive or inconclusive.
Tests used:
[1] = target: T1, Hexokinase-4 (Homo sapiens) + Glucokinase regulatory protein (Homo sapiens) (UniProt P35557+Q14397); assay: qHTS assay for inhibitors of recombinant human GCK-GKRP interaction: Diaphorase-coupled assay (AID 743205)
Outline: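 Resorufin fluorescence (525/590 nm), read each minute over 30 min, reports GCK activity coupled via G6PDH and diaphorase. Reaction: 10 nM GST-GCK, 10 nM FLAG-GKRP, 5 mM glucose, 0.4 mM ATP, 0.15 mM NADP+, 0.1 mM resazurin.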

[2] = target: T1, Hexokinase-4 (Homo sapiens) + Glucokinase regulatory protein (Homo sapiens); assay: qHTS assay for inhibitors of recombinant human GCK-GKRP interaction: ADP-Glo assay (AID 743206)
Outline: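 GST-GCK and FLAG-GKRP (15 nM each in the dispensed mix, with 2 uM S6P) react with 0.4 mM ATP and 5 mM glucose (final) in Hepes pH 7.6 for 60 min at room temperature. ADP is measured by ADP-Glo luminescence.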

[3] = target: T1, Hexokinase-4 (Homo sapiens) + Glucokinase regulatory protein (Homo sapiens); assay: qHTS assay for inhibitors of recombinant human GCK-GKRP interaction: HTRF assay (AID 743207)
Outline: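 HTRF read-out (ex 320 nm; 615/665 nm emission) after 60 min RT equilibration of 5 nM GST-GCK, 5 nM FLAG-GKRP, 2 uM S6P, compound and anti-FLAG/anti-GST detection antibodies; signal normalized between DMSO wells with and without GCK.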

[4] = qHTS assay for measurement of the activity of small molecule inhibitors on Zika virus induced Caspase-3 activity in human iPSC derived neural progenitor cells (hNPCs) (AID 1224857); also: nearly all actives have a fitted effect of over 65% in size
Outline: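 Pretreat hNPCs with compound 1 h; infect ZIKV 2 FFU/cell; 6 h 37 C, 5% CO2; Caspase-Glo 3/7, 30 min RT; luminescence; normalize to no-virus and virus-only wells.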

[5] = qHTS assay for measurement of the activity of small molecule inhibitors on Zika virus induced Caspase-3 activity in human astrocytoma cells (AID 1224859)
Outline: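 Human SNB-19 astrocytoma cells in RPMI 1640 with 10% FBS receive compound one hour ahead of Zika virus at 2 FFU/cell. After 6 h infection, caspase-3/7 activity is detected by Caspase-Glo luminescence.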

[6] = Natriuretic polypeptide receptor (hNpr1) antagonism - Pilot counterscreen GloSensor control cell line (AID 1347045; calls by dose curve; also: potency is read from the fitted curve at half-maximal effect)
Outline: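 HEK293 cGMP GloSensor cells preloaded 2 h with 2% GloSensor reagent, then compound 30 min before baseline luminescence read. Stimulated with 50 uM sodium nitroprusside, 20 min at room temperature, then read again; counterscreen for Npr1 antagonism.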

[7] = target: Atrial natriuretic peptide receptor 1 (Homo sapiens) (UniProt P16066); assay: Natriuretic polypeptide receptor (hNpr1) antagonism - Pilot screen (AID 1347049; calls by dose curve;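 also: agonist-evoked cGMP luminescence read 20 min after hNppA addition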; also: potency is read from the fitted curve at half-maximal effect)
Outline: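 HEK293 cells expressing hNpr1 and GloSensor cGMP luciferase, 1500/well, loaded with 2% GloSensor reagent 2 h, compound 30 min at room temperature; luminescence read before and 20 min after 0.1 nM hNppA stimulation.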

[8] = qHTS Assay for Identifying Gametocytocidal Compounds (AID 743244);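 also: actives lower the fluorescent signal which means gametocytes are killed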; settings: P. falciparum 3D7 stage III-V gametocytes, alamarBlue, 72 h; max response: active compounds read low
Outline: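 Compounds are pinned into medium, gametocytes (stage III–V, 3D7, 20,000 cells/well) added, and plates held 72 h at 37 °C in 5% CO2. AlamarBlue follows for 24 h before fluorescence reading.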

[9] = target: Atrial natriuretic peptide receptor 2 (Homo sapiens) (UniProt P20594); assay: Natriuretic polypeptide receptor (hNpr2) antagonism - Pilot subtype selectivity assay (AID 1347050; calls by dose curve)
Outline: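 HEK293 cells expressing hNpr2 and a GloSensor cGMP luciferase sensor, 1500/well, preloaded 2 h with 2% GloSensor reagent, compound 30 min, then 1 nM hNppC for 20 min. Antagonism from luminescence after versus baseline pre-read; LOPAC in 1:5 titrations.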

Atrial natriuretic peptide receptor 2 (Homo sapiens), sequence (P20594 whole entry, looked up): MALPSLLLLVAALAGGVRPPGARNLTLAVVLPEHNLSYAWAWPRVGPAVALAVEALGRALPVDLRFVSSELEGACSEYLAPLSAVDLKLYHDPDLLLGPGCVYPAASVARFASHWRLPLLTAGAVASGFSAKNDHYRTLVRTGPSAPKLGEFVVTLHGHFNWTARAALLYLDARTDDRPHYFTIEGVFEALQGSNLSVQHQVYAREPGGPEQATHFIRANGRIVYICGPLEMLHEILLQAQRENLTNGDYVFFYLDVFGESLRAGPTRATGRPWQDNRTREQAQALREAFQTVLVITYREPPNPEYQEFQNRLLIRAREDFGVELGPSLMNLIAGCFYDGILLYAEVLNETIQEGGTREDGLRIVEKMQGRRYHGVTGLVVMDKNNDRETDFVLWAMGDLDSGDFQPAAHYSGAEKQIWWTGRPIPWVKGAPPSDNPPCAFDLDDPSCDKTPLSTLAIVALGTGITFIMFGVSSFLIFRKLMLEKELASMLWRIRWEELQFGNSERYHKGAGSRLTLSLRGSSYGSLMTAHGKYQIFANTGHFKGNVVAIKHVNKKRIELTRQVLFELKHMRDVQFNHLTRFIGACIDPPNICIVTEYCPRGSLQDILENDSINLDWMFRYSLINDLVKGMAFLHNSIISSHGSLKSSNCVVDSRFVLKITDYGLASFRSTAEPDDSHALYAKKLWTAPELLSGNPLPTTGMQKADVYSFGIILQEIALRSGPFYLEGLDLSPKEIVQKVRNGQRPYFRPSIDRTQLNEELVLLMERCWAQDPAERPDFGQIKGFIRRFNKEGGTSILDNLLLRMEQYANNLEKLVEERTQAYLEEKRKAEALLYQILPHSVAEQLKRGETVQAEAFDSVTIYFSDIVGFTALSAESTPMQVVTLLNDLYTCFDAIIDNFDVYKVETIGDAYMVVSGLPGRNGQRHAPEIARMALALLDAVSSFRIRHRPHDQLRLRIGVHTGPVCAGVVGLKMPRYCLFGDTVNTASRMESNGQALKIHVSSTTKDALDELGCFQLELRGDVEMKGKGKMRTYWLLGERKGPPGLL
Atrial natriuretic peptide receptor 1 (Homo sapiens), sequence (P16066 whole entry, looked up): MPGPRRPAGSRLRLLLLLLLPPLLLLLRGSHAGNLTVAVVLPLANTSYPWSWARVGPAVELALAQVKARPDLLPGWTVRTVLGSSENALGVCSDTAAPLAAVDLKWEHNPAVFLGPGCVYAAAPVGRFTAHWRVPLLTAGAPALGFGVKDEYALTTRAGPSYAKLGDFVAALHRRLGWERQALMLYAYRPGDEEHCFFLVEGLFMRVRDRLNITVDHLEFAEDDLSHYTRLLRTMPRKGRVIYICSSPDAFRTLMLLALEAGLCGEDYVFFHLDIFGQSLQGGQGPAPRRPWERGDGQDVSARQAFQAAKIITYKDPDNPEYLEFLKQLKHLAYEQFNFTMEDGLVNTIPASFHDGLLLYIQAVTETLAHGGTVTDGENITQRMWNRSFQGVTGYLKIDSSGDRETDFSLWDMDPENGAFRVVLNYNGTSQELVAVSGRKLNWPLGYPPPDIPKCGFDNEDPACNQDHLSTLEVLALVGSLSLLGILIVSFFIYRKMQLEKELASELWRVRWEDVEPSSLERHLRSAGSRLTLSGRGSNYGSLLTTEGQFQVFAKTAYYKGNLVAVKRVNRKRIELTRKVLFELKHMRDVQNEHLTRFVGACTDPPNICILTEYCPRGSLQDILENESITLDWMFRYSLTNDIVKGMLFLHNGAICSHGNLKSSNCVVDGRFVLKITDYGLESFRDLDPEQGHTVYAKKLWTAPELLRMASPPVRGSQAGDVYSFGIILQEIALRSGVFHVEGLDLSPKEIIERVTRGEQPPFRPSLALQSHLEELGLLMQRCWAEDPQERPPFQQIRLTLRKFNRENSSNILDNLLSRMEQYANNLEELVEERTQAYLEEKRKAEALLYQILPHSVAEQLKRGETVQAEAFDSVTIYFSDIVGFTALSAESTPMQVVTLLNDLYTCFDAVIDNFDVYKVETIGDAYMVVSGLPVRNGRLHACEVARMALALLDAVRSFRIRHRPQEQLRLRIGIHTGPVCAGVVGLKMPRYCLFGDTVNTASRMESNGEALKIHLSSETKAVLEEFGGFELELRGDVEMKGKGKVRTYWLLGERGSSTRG
T1 sequence (P35557 whole entry, looked up): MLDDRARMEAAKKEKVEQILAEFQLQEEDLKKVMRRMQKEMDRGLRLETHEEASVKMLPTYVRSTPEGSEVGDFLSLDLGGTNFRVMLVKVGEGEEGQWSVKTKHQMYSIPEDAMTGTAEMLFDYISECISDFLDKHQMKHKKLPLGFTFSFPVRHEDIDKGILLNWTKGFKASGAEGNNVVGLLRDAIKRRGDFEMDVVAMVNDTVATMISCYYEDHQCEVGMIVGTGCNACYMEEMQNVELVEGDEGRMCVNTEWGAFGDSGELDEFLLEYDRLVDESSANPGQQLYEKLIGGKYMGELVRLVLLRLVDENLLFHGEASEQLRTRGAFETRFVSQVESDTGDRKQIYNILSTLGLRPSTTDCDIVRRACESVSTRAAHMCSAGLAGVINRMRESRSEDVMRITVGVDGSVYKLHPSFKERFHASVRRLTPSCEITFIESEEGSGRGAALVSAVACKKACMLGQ
T1 sequence (Q14397 whole entry, looked up): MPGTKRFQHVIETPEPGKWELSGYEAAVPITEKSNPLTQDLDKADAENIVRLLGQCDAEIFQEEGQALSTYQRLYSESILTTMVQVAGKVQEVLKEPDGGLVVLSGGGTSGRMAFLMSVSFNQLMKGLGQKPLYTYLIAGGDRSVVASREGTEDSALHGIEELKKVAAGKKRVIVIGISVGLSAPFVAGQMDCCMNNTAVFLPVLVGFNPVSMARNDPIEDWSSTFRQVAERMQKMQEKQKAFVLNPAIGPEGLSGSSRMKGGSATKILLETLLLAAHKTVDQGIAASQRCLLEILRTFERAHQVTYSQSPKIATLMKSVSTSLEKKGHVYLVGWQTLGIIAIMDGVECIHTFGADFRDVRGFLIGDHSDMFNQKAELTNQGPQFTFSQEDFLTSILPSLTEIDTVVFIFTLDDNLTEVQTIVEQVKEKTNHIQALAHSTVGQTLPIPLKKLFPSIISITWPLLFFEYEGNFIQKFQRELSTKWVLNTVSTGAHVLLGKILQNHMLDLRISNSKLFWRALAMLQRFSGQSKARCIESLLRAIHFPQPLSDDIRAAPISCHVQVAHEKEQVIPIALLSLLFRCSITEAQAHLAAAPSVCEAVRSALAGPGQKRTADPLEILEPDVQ

| Structure (SMILES) | Potency [1] | Potency [2] | Potency [3] | Potency [4] | Potency [5] | Potency [6] | Potency [7] | max response [8] [%] | Potency [9] |
| --- | --- | --- | --- | --- | --- | --- | --- | --- | --- |
| CC(C)(C)c1ccc(/C=C/C(=O)Nc2ccc3c(c2)OCCO3)cc1 | inactive | inactive | inactive | inactive | inactive | 16.5 µM (active) | 23.9 µM (active) |  |  |
| O=C(O)[C@H]1NCCC[C@H]1C(=O)O | inactive | inactive | inactive | inactive | inactive | inactive | inactive |  |  |
| CCCCCCN(CCCCCC)C(=O)Cc1c(-c2ccc(F)cc2)[nH]c2ccccc12 | inactive | inactive | inactive | inactive | inactive | inactive | inactive | 19.7 |  |
| CC(C)[C@@H]1CC[C@@H](C)C[C@@H]1P(=O)(c1ccccc1)c1ccccc1 | inactive | inactive | inactive | inactive | inactive | inactive | inactive |  |  |
| CN1CCC2(CCN3CCc4c(oc5ccccc45)C3C2)N(C)C1=O (centres undefined) | inactive | inactive | inactive | inactive | inactive | inactive | inactive | 28.4 |  |
| CCCCCCCCCCC(C)(C)C(=O)Nc1c(OC)cc(OC)cc1OC |  | inactive | inactive | inactive | inactive | inactive | inactive | -6 | inactive |
| CN1CCN(c2nc3cc(C(F)(F)F)ccc3n3cccc23)CC1 |  | inactive | inactive | inactive | inactive | inactive | inactive | 14.6 | inactive |
| CCN(c1nc(N)c(C(=O)N=C(N)N)nc1Cl)C(C)C | inactive | inactive | inactive | inactive | inactive | inactive | inactive |  |  |
| COc1ccc(CCN(C)CCc2ccc(OC)c(OC)c2)cc1OC | inactive | inactive | inactive | inactive | inactive | inactive | inactive | 12.4 |  |
| O=C(O)/C=C/c1ccc(O)c(O)c1 |  | inactive | inactive | inactive | inactive | inactive | inactive | 8.93 | inactive |
| N[C@H](C(=O)O)[C@H]1C[C@@H]1C(=O)O | inactive | inactive | inactive | inactive | inactive | inactive | inactive |  |  |
| CC(=O)/C(C)=N/O |  | inactive | inactive | inactive | inactive | inactive | inactive | -4.63 | inactive |
| COc1cc([C@@H]2c3cc4c(cc3[C@H](O)C3COC(=O)[C@@H]32)OCO4)cc(OC)c1OC (some centres undefined) | inactive | inactive | inactive | inactive | inactive | inactive | inactive |  |  |
| O=c1[nH]c2ccccc2c2ccccc12 |  | inactive | inactive | inactive | inactive | inactive | inactive | 36 | inactive |
| C[C@@H](NCCc1ccc(O)cc1)[C@@H](O)c1ccc(O)cc1 | inactive | inactive | inactive | inactive | inactive | inactive | inactive | 2.62 |  |
| Nn1nnc2ccccc21 |  | inactive | inactive | inactive | inactive | inactive | inactive | 16.9 | inactive |
| O=C1C2C=CC=CC2=NC(=S)N1CCN1CCC(=C(c2ccc(F)cc2)c2ccc(F)cc2)CC1 (centres undefined) | inactive | inactive | inactive | inactive | inactive | inactive | inactive | 2.83 |  |
| CN(C)CCC(c1ccc(Br)cc1)c1ccccn1 (centres undefined) | inactive | inactive | inactive | inactive | inactive | inactive | inactive | 11.9 |  |
| CN1CCc2cc(Cl)c(O)cc2[C@@H](c2ccccc2)C1 |  | inactive | inactive | inactive | inactive | inactive | inactive | 34.1 | inactive |
| O=[N+]([O-])c1cccc2cn[nH]c12 |  | inactive | inactive | inactive | inactive | inactive | inactive | 8.31 | inactive |
| N[C@H](C(=O)O)[C@H](O)C(=O)O |  | inactive | inactive | inactive | inactive | inactive | inactive | 13.2 | inactive |
| S=C(S)N1CCCC1 | inactive | inactive | inactive | inactive | inactive | 7.36 µM (active) | 9.53 µM (active) |  |  |
| COC(=O)C(N)Cc1ccc(Cl)cc1 (centres undefined) | inactive | inactive | inactive | inactive | inactive | inactive | inactive |  |  |
| Cc1ccc2c(c1)C(N1CCN(C)CC1)=Nc1cccnc1N2 | inactive | inactive | inactive | inactive | inactive | inactive | inactive |  |  |
| CCN(CC)CCCCCCCCOC(=O)c1cc(OC)c(OC)c(OC)c1 |  | inactive | inactive | inactive | inactive | inactive | inactive | 31.2 | inactive |
| CO/N=C(\C(=O)N[C@@H]1C(=O)N2C(C(=O)O)=C(CSc3nc(=O)c(O)nn3C)CSC12)c1csc(N)n1 (some centres undefined) |  | inactive | inactive | inactive | inactive | inactive | inactive | 32.5 | inactive |
| NCCS(=O)O | inactive | inactive | inactive | inactive | inactive | inactive | inactive | 18 |  |
| O=S(=O)(c1cccc2c(Cl)cccc12)N1CCCNCC1 | inactive | inactive | inactive | inactive | inactive | inactive | inactive |  |  |

— PubChem BioAssay (NCATS)
